Experimental data taken from the supplement of paper PMC6411743.
± gives the standard deviation of the averaged measurements. The full data set covers some 6,500 targets. This sample favours those with the largest changes.

Compound: Nc1ncnc2c1ncn2[C@@H]1O[C@H](COP(=O)(O)OP(=O)(O)OP(=O)(O)O)[C@@H](O)[C@H]1O [adenosine triphosphate]
Test: NP40-soluble protein abundance relative to vehicle (solubility fold change) (ratio); higher = more soluble protein in presence of ATP
Procedure, shortened: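 Crude Jurkat lysate, prepared by Dounce homogenisation, was exposed to eight concentrations from 0.1 to 10 mM for 10 min at room temperature and then 3 min at 37 °C. Solubilisation used 0.8% NP40 with benzonase for 60 min at 4 °C, followed by ultracentrifugation and TMT labelling of the supernatant for LC-MS/MS. After vsn normalisation of intensities, each value is the fold change against the detergent-processed vehicle within each replicate, across three independent experiments.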

Sequence of UniProt Q9NWH9 (Q9NWH9 whole entry, one chain of several): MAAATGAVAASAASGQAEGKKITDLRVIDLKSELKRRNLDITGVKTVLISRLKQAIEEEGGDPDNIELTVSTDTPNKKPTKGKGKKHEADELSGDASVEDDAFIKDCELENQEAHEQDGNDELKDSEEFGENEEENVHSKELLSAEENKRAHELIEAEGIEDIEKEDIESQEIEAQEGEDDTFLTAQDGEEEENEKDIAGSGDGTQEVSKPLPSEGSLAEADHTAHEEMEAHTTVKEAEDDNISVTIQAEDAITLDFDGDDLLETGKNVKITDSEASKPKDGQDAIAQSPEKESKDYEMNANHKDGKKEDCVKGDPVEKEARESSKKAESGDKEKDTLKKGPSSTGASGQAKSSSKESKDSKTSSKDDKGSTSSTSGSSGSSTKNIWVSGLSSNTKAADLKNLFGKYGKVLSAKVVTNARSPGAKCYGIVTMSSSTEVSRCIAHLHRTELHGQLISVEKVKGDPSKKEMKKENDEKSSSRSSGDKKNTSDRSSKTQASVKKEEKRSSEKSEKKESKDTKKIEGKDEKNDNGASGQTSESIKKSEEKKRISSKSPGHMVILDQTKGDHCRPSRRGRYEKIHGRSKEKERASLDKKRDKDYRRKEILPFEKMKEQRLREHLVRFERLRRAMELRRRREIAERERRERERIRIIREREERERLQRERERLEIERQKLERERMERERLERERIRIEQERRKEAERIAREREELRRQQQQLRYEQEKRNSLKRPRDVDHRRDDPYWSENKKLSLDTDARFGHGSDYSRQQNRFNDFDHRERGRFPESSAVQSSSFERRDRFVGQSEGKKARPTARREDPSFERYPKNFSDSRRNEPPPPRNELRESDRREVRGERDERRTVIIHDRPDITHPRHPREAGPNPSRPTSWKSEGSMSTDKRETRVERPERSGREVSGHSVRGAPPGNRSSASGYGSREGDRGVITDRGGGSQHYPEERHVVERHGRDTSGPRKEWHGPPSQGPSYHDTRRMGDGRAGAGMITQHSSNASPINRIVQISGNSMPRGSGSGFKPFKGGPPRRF
Sequence of UniProt O43678 (O43678 whole entry): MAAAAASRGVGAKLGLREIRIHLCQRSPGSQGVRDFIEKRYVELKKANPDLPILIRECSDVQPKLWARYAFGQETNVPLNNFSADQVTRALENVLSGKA
Sequence of UniProt Q9BRQ6 (Q9BRQ6 whole entry, one chain of several): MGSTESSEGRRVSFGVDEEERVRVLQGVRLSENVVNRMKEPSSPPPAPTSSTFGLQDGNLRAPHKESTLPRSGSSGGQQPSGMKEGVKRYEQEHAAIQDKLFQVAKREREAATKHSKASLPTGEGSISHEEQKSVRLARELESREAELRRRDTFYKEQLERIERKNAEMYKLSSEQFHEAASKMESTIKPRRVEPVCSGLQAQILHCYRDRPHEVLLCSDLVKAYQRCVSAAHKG
Sequence of UniProt Q9Y592 (Q9Y592 whole entry, one chain of several): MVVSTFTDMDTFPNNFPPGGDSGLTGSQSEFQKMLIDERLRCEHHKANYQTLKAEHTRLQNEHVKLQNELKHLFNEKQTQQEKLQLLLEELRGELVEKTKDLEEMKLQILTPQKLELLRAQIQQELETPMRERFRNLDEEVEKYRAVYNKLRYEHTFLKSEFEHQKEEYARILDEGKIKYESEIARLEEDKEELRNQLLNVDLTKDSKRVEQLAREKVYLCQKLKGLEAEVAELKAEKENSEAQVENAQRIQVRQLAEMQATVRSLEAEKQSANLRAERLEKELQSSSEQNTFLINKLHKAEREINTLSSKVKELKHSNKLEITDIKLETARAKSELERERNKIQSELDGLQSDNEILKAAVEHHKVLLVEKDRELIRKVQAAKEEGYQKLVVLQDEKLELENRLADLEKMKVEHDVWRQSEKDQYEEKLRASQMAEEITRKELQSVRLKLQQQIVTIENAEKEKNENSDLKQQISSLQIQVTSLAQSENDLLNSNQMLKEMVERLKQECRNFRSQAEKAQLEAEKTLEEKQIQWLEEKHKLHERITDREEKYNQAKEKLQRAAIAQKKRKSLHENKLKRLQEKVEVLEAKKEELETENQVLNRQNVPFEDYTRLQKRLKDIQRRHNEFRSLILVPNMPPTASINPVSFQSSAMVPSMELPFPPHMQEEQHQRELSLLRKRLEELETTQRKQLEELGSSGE
Sequence of UniProt P04350 (P04350 whole entry, one chain of several): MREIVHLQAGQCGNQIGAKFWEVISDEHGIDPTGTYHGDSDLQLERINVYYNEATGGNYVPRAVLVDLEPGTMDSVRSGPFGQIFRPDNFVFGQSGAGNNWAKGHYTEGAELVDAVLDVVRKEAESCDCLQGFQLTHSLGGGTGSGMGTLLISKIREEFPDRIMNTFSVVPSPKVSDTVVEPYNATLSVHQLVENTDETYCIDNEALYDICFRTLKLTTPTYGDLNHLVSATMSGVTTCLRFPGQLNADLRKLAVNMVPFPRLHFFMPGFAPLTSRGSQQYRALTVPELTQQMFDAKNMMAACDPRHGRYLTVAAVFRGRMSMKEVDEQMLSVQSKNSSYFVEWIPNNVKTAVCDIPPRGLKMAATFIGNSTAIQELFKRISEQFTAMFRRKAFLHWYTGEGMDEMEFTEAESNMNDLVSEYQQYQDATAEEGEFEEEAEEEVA
Sequence of UniProt O43795 (O43795 whole entry, one chain of several): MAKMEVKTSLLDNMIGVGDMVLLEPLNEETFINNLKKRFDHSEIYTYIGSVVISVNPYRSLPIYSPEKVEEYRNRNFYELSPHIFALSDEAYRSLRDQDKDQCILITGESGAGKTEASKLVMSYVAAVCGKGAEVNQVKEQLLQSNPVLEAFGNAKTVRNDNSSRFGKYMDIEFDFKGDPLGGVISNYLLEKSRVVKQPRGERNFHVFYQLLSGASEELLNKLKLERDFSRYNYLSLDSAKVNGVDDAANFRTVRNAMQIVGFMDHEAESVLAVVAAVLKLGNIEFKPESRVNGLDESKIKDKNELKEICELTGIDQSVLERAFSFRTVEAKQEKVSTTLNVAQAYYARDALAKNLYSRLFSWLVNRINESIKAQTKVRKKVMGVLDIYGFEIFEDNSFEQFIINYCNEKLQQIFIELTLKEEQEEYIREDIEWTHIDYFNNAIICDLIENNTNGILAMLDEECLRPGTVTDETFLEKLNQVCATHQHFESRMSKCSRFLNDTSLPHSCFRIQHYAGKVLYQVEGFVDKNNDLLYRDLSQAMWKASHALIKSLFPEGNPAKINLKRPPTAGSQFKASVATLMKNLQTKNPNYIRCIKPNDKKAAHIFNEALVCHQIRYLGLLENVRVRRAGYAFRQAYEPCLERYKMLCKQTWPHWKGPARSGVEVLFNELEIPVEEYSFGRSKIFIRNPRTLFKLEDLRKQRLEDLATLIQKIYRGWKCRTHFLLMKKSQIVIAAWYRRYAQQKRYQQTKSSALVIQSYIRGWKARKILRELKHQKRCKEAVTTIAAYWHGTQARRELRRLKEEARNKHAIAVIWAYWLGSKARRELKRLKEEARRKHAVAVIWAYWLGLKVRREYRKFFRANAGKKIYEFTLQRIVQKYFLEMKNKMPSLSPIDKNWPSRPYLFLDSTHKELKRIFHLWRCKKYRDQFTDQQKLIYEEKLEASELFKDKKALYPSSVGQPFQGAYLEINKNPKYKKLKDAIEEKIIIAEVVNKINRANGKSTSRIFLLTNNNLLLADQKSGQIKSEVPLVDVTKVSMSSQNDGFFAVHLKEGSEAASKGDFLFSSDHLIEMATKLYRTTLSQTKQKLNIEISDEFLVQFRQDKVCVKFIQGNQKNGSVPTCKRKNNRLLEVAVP
Sequence of UniProt Q8WV92 (Q8WV92 whole entry, one chain of several): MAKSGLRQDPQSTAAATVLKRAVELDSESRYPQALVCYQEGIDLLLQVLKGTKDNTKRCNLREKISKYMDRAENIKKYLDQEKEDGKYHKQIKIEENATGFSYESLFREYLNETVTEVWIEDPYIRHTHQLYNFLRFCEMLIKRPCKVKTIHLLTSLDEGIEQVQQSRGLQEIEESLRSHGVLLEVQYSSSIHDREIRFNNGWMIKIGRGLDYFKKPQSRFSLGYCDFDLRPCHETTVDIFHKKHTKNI
Sequence of UniProt P20839 (P20839 whole entry, looked up, one chain of several): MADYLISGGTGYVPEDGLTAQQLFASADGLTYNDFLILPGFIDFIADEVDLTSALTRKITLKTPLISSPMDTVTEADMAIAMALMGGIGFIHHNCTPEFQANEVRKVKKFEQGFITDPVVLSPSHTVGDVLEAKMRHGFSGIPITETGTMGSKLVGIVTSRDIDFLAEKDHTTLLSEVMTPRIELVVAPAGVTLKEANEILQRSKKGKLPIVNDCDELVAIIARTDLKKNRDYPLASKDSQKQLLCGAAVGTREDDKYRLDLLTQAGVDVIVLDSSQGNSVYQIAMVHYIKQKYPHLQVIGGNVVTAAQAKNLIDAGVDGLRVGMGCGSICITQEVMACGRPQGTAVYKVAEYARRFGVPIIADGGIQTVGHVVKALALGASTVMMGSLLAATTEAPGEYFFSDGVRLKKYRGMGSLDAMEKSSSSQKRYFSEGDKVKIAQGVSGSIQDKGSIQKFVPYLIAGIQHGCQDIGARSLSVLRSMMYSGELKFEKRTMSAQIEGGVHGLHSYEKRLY
Sequence of UniProt O15533 (O15533 whole entry, one chain of several): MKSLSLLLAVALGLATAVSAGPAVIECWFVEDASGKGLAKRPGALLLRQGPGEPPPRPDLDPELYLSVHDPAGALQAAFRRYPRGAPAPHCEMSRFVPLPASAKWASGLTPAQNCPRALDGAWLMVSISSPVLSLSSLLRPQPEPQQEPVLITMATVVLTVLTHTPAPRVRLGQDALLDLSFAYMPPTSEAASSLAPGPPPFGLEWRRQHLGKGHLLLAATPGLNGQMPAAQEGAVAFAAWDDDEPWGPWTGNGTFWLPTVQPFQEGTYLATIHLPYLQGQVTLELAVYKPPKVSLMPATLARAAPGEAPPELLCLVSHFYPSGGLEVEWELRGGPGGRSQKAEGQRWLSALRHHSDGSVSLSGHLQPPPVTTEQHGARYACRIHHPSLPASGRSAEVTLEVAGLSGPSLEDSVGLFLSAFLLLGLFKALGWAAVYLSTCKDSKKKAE

Target	NP40-soluble protein abundance (concentration: 1mM)	NP40-soluble protein abundance (concentration: 2mM)	NP40-soluble protein abundance (concentration: 4mM)	NP40-soluble protein abundance (concentration: 6mM)	NP40-soluble protein abundance (concentration: 8mM)	NP40-soluble protein abundance (concentration: 10mM)
C9J381|P20839|P20839-2|P20839-3|P20839-4|P20839-5|P20839-6|P20839-7 (UniProt P20839)	0.999 ± 0.049	0.9672 ± 0.0062	0.933 ± 0.018	0.695 ± 0.051	0.61 ± 0.018	0.581 ± 0.033
J3KNW7|Q9Y592|Q9Y592-2 (UniProt Q9Y592)	1.06 ± 0.072	0.9299 ± 0.0068	1.02 ± 0.032	1.04 ± 0.028	1.07 ± 0.062	0.993 ± 0.077
J3QTA6|Q9BRQ6 (UniProt Q9BRQ6)	0.958 ± 0.12	0.921 ± 0.073	0.897 ± 0.087	0.925 ± 0.13	0.918 ± 0.093	0.874 ± 0.067
UniProt E9PSI1	0.9713 ± 0.0047	0.986 ± 0.015	0.981 ± 0.015	0.939 ± 0.037	0.958 ± 0.044	0.96 ± 0.04
UniProt O14662-2|O14662-4|O14662-5	0.98 ± 0.066	0.94 ± 0.042	0.993 ± 0.044	0.974 ± 0.037	0.983 ± 0.034	0.921 ± 0.068
H0YLE6|Q9NWH9|H0YNF3 (UniProt Q9NWH9)	0.961 ± 0.054	0.988 ± 0.027	0.993 ± 0.038	1.11 ± 0.059	1.08 ± 0.032	1.13 ± 0.033
NDUFA2 (UniProt O43678)	0.882 ± 0.1	0.874 ± 0.16	0.924 ± 0.1	0.985 ± 0.21	0.876 ± 0.081	0.835 ± 0.13
A8MXP9|P43243|P43243-2 (UniProt P43243)	1.02 ± 0.042	1.03 ± 0.038	1 ± 0.026	1.05 ± 0.039	1 ± 0.029	1.03 ± 0.015
E9PDF6|O43795 (UniProt O43795)	2.78 ± 0.047	2.71 ± 0.065	2.65 ± 0.15	2.65 ± 0.21	2.82 ± 0.17	2.67 ± 0.12
M0R042|P04350 (UniProt P04350)	1.01 ± 0.089	0.962 ± 0.037	1.02 ± 0.034	0.934 ± 0.058	1.02 ± 0.018	0.955 ± 0.071
H0YM92|J3KMZ9|P01130|P01130-5|H0YMD1|P01130-4 (UniProt P01130)	0.962 ± 0.026	0.977 ± 0.016	0.981 ± 0.023	0.966 ± 0.029	0.9771 ± 0.0072	0.987 ± 0.016
H7C3Q6|Q8WV92|B8ZZL5 (UniProt Q8WV92)	1.85 ± 0.55	1.9 ± 0.66	1.92 ± 0.67	1.9 ± 0.76	1.97 ± 0.67	1.94 ± 0.67
A0A0A0MSV9|A0A0G2JH37|A0A0G2JKZ1|A2AB90|O15533|O15533-2|O15533-3 (UniProt O15533)	1.04 ± 0.066	1.02 ± 0.067	0.986 ± 0.028	0.968 ± 0.047	0.99 ± 0.085	0.984 ± 0.088
A0A0A6YYA7|Q12851|Q12851-2 (UniProt Q12851)	1.02 ± 0.026	1 ± 0.044	1.03 ± 0.063	0.994 ± 0.079	0.994 ± 0.026	0.998 ± 0.027
B4DZG1|Q9Y483-3|Q9Y483 (UniProt Q9Y483)	1.19 ± 0.023	1.25 ± 0.027	1.36 ± 0.057	1.41 ± 0.082	1.5 ± 0.032	1.56 ± 0.049
